Luciferase inh: Firefly luciferase inhibition profiling of diverse chemical library using quantitative high-throughput screening; Luciferin 4-monooxygenase (Photinus pyralis), P08659; Potency, µM (series often up to 115 µM), usual class: inhibitors; 76,000 tested, 2.5% active; AID 1347043, 2019; purified P. pyralis luciferase, luminescence, biochemical; further: nearly all actives have a fitted effect of over 65% in size
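Biochemical qHTS: compound (6-point titration) added to 10uM D-luciferin plus 10uM ATP in Tris acetate pH 7.5 buffer with Mg, Tween-20 and BSA, then purified enzyme at 10nM; light output imaged.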
NPR1 antag: Natriuretic polypeptide receptor (hNpr1) antagonism - Primary qHTS; Atrial natriuretic peptide receptor 1 (Homo sapiens), P16066; HEK293 hNpr1 GloSensor cGMP, ANP-stimulated luminescence; Potency, µM (doses to about 46.3 µM), for inactives: top-dose activity change, negative = inhibition, most hits filed as inhibitors; 76,000 tested, 1.6% active; AID 1347048, 2019; calls by dose curve; further: nearly all actives have a fitted effect of over 60% in size
Target sequence (P16066 whole entry, looked up): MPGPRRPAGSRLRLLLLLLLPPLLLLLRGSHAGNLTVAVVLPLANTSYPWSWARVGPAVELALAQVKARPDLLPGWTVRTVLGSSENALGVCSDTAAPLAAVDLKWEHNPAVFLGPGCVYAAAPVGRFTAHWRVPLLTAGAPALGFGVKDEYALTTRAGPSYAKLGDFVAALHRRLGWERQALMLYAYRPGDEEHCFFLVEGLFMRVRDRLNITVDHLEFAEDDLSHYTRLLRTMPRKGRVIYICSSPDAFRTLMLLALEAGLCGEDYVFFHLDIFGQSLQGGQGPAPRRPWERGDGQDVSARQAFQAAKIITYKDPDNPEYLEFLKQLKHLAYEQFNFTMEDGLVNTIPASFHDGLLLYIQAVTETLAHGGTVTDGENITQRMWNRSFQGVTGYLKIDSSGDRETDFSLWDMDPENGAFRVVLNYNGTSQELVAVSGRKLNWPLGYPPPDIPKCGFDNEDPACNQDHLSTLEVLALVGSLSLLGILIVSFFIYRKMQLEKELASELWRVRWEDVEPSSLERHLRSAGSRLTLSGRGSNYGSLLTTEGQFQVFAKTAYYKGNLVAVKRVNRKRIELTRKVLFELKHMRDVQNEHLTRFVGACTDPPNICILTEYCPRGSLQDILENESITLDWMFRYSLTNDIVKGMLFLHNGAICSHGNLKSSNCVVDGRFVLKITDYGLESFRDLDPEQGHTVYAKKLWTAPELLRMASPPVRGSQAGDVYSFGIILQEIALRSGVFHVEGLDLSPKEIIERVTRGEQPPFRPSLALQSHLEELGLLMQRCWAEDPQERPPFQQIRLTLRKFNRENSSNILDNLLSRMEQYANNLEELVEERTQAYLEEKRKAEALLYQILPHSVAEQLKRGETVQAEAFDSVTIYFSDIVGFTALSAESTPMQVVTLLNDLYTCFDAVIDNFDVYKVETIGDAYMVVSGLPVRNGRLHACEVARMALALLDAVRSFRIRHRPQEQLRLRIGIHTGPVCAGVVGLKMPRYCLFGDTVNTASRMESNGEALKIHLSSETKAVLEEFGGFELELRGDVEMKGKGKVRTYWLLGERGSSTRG
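HEK293 cells stably expressing human Npr1 and cGMP GloSensor pGS-40F, loaded 2 h with 2% GloSensor reagent, given compound 30 min at room temperature. Luminescence read before and 20 min after 0.1 nM hNppA.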
HEK293 tox: Cytotoxic Profiling in HEK 293 Cell Line of Diverse Libraries Using Quantitative High-Throughput Screening | Potency, µM (top dose mostly 115 µM), inactives show at the top dose activity change, negative = cytotoxicity, hits mostly inhibitors | 94,000 tested, 6.6% active | HEK 293 viability, ATP luminescence (CellTiter-Glo), 48-72 h; further: nearly all actives have a fitted effect of over 60% in size
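ATP-coupled CellTiter-Glo luminescence served as viability read-out, recorded 10 min after reagent addition at room temperature. HEK 293 cells, 250 cells/well, had been incubated with pintool-transferred compound for 48 or 72 hr at 37 degree Celsius.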
NIH3T3 tox: Cytotoxic Profiling in NIH 3T3 Cell Line of Diverse Libraries Using Quantitative High-Throughput Screening; NIH 3T3 viability, CellTiter-Glo ATP luminescence, 48-72 h; Potency, µM (top dose mostly 96.7 µM), without a hit: at the highest dose activity change, negative = cytotoxicity, most hits filed as inhibitors; 94,000 tested, 4.3% active; AID 1345082, 2018; further: nearly all actives have a fitted effect of over 55% in size
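Luminescent ATP readout (CellTiter-Glo, 10 min RT) after 48 or 72 hr compound exposure of NIH 3T3 cells seeded at 400 cells/well in 1536-well format; quantitative HTS.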
GPT2 inh: Primary qHTS assay for inhibitors of Glutamate pyruvate transaminase 2 (GPT2). Alanine aminotransferase 2 (Homo sapiens), Q8TD30. Recombinant GPT2, coupled pyruvate oxidase/HRP Amplex Red fluorescence. Potency, µM (series often up to 57.7 µM), for the others: at the highest dose activity change, negative = inhibition, usual class: inhibitors. 100,000 tested, 0.25% active. AID 1671188, 2021; further: nearly all actives have a fitted effect of over 60% in size
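Recombinant GPT2 (10ng/uL) with 250uM a-KG and 2mM L-alanine, 30 min at room temperature, in HEPES pH 7.5 buffer. Pyruvate detected by pyruvate oxidase/HRP/Amplex Red fluorescence after 30 min in the dark; AOA (50uM) as positive control.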
* hit, by the source's call; [ ] = dose if it differs, or a comment. Rows were chosen to be rich in hits. Some 10% of all compounds tested hit in one or more screens of this group. Unless noted, the call rests on the fitted dose curve; in most records, active means well fitted curve in the direction sought with a large enough effect; inconclusive means small, poorly fitted or top-dose-only effect, or another doubt; inactive means no such curve, though single readings can be large; an effect the other way counts as inactive or inconclusive. On the % scale 0 is the no-effect control and ±100 the full control effect; potency means the concentration at half of the fitted maximal effect.

Results for COc1ccccc1C(=O)N1CCCn2nc(C)c(-c3ccccc3-c3ccccc3)c21 ?
Luciferase inh: inactive; NPR1 antag: -1%[70.6 µM]; HEK293 tox: 89µM*; NIH3T3 tox: inconclusive; GPT2 inh: inactive

How did O=C1[C@@H]2C[C@@H](CN2Cc2ccccc2)Oc2ccccc2N1Cc1ccccc1 do in these assays?
Luciferase inh: inactive; NPR1 antag: -22%[70.6 µM]; HEK293 tox: 63µM*; NIH3T3 tox: inconclusive; GPT2 inh: -16%[88.5 µM]

What do the screens show for `O=C(Cc1cccc(Cl)c1)N1CCC2(CC1)CCN(Cc1cccs1)c1ccccc1O2`?
Luciferase inh: inactive; NPR1 antag: 13%; HEK293 tox: 25µM*; NIH3T3 tox: inconclusive; GPT2 inh: -30%

Results for N#Cc1ccc2nc([C@H]3CCN(Cc4ccccn4)C3)[nH]c2c1 ?
Luciferase inh: inconclusive; NPR1 antag: 4%[70.6 µM]; HEK293 tox: 100µM*; NIH3T3 tox: 63µM*; GPT2 inh: -9%[88.5 µM]

How did O=C(C1CCCN([S+](=O)([O-])c2cccs2)C1)N1CCCC(c2nc3ccncc3[nH]2)C1 (stereo not given) do in these assays?
HEK293 tox: inconclusive; NIH3T3 tox: -28%; GPT2 inh: inconclusive

How did O=C(NCc1cccc(C(F)(F)F)c1)C1CCCN1Cc1ccc(-c2cncnc2)cc1 (stereo not given) do in these assays?
HEK293 tox: 50µM*; NIH3T3 tox: inconclusive; GPT2 inh: inactive

How did O=C(NC1CCCCCC1)c1nc2sccn2c1-c1cccnc1 do in these assays?
HEK293 tox: inconclusive; NIH3T3 tox: inconclusive; GPT2 inh: inactive

Results for Cc1csc(Nc2ccc3c(n2)CN(Cc2ccccc2C)C(=O)CO3)n1 ?
Luciferase inh: inactive; NPR1 antag: inconclusive; HEK293 tox: 25µM*; NIH3T3 tox: 25µM*; GPT2 inh: 2%[88.5 µM]

How did Cc1ccc(-n2c(C3CCN(C(=O)c4ccc(C#N)cc4)CC3)n[nH]c2=O)cc1 do in these assays?
Luciferase inh: inactive; NPR1 antag: 8%; HEK293 tox: -12%; NIH3T3 tox: 35µM*; GPT2 inh: -29%

How did CC(C)(Oc1nn(CC2CCOCC2)c2ccccc12)C(=O)NCCc1ccccc1 do in these assays?
Luciferase inh: inactive; NPR1 antag: -10%[70.6 µM]; HEK293 tox: 100µM*; NIH3T3 tox: inconclusive; GPT2 inh: -18%[88.5 µM]

Results for CC(C)NC(=O)N[C@H]1C[C@@H](Cc2cc(CN(C)c3ccccc3)on2)C1(C)C ?
Luciferase inh: inactive; NPR1 antag: -24%[70.6 µM]; HEK293 tox: inconclusive; NIH3T3 tox: inconclusive; GPT2 inh: -4%[88.5 µM]

Results for C#CCNC(=O)c1cc(-c2ccc(Cl)nc2)nc2c1cnn2C ?
HEK293 tox: inconclusive; NIH3T3 tox: inconclusive; GPT2 inh: -5%

What do the screens show for `O=C1Nc2ccc(-c3ccccc3F)cc2C(=O)N2CCN(C(=O)c3ccco3)C[C@@H]12`?
Luciferase inh: inactive; NPR1 antag: 1%[70.6 µM]; HEK293 tox: inconclusive; NIH3T3 tox: inconclusive; GPT2 inh: 0%[88.5 µM]

Results for CCOc1ccccc1CN1CCCCCCNC(=O)CC1c1ccccc1 (stereo not given) ?
Luciferase inh: inactive; NPR1 antag: -1%; HEK293 tox: 32µM*; NIH3T3 tox: 25µM*; GPT2 inh: inactive

Results for CN(C)[C@@H]1CN(Cc2ccsc2)CC[C@@H]1CNC(=O)C1CC1 ?
Luciferase inh: inactive; NPR1 antag: 5%; HEK293 tox: -2%; NIH3T3 tox: inactive; GPT2 inh: inactive

How did CC(=O)N1CCN(c2nc3c(s2)CC(C(=O)NCc2cccc(Cl)c2)CC3)CC1 (stereo not given) do in these assays?
Luciferase inh: inactive; NPR1 antag: -10%; HEK293 tox: inconclusive; NIH3T3 tox: -31%; GPT2 inh: inactive

What do the screens show for `COc1ccc(F)cc1-c1ccc(CN2CCCCC2C(=O)NCc2ccccc2F)cc1` (stereo not given)?
HEK293 tox: 25µM*; NIH3T3 tox: inconclusive

How did C[S+](=O)([O-])N1CCC(Cn2ccc3c(N4CCOCC4)nc(-c4cccc5[nH]ccc45)cc32)CC1 do in these assays?
Luciferase inh: inactive; NPR1 antag: -7%; HEK293 tox: inconclusive; NIH3T3 tox: -29%; GPT2 inh: -9%

How did CCOC(=O)C1CCCN(C(=O)c2cc(-c3ccc(Cl)cc3Cl)c3nncn3n2)C1 (stereo not given) do in these assays?
HEK293 tox: inconclusive; NIH3T3 tox: inconclusive; GPT2 inh: inactive

How did COc1cccc(CN2CCc3nc(C(=O)Nc4cccnc4)oc3CC2)c1 do in these assays?
Luciferase inh: 22µM*; NPR1 antag: inconclusive; HEK293 tox: inconclusive; NIH3T3 tox: inconclusive; GPT2 inh: 3%[88.5 µM]

How did Cc1ccc2c(C(=O)N3CCCCCC3)cc(NC(=O)C3CCC3)cc2n1 do in these assays?
Luciferase inh: inactive; NPR1 antag: 3%; HEK293 tox: 1%; NIH3T3 tox: inconclusive; GPT2 inh: inactive

How did O=C(NC1CCCN(c2ccc3nnc(-c4ccccc4)n3n2)C1)c1ccccn1 (stereo not given) do in these assays?
HEK293 tox: 28µM*; NIH3T3 tox: inconclusive

Results for COC(=O)CNC(=O)CNC(=O)c1cccc(-c2ccsc2)c1 ?
HEK293 tox: -19%[172 µM]; NIH3T3 tox: -23%[138 µM]; GPT2 inh: inactive

How did COc1ccc(Nc2ccnc(N3CCCC(C(=O)NCCCc4ccccc4)C3)n2)cc1 (stereo not given) do in these assays?
HEK293 tox: 22µM*; NIH3T3 tox: inconclusive; GPT2 inh: -8%

How did O=c1cc(N2CCOCC2)oc2c(-c3cncnc3)nccc12 do in these assays?
Luciferase inh: inactive; NPR1 antag: 3%[70.6 µM]; HEK293 tox: -1%[172 µM]; NIH3T3 tox: inconclusive; GPT2 inh: inactive

How did O=C(NCC1CC1)c1nc2cccnc2n(C2CC2)c1=O do in these assays?
HEK293 tox: -18%[172 µM]; NIH3T3 tox: -26%[138 µM]; GPT2 inh: inactive

What do the screens show for `COCCc1noc(-c2nc(-c3ccccc3)no2)n1`?
Luciferase inh: 20µM*; NPR1 antag: -5%; HEK293 tox: -24%; NIH3T3 tox: -10%; GPT2 inh: inactive

Results for CCOc1ccc(C(=O)NC2CCCN(c3cc(-c4ccccc4)[nH]n3)C2)cc1OCC (stereo not given) ?
Luciferase inh: inactive; NPR1 antag: -9%; HEK293 tox: 32µM*; NIH3T3 tox: inconclusive; GPT2 inh: -6%

Source: PubChem BioAssay (National Center for Advancing Translational Sciences (NCATS))
